# Measured values: the supplement of paper PMC8371130
# Where a name gives a salt, the structure may show the parent alone.
# Test system: HL-1
# Experiment: relative cell viability (CellTiter-Glo) vs DMSO control (% of DMSO control); higher = more viable cells
# Conditions: oxygen condition: hypoxia 48 h (1% O2) + reoxygenation 24 h; 1000 nM
# In short: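 HL-1 mouse atrial cardiomyocytes were plated in 384-well plates at 1000 cells per well together with compounds at 40, 200, 1000 or 5000 nM in 0.01% DMSO. One day later, cells went to a hypoxic workstation (1% O2) for 48 h, then were reoxygenated for 24 h in a normal incubator, or stayed in normoxia for the same time. Cell viability was read by CellTiter-Glo luminescence and normalised to vehicle-treated control cells.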
row,SMILES,relative cell viability
1,N.N.[Cl][Pt][Cl] [Cisplatin],80.1
2,CCN(C)C(=O)Oc1cccc([C@H](C)N(C)C)c1 [Rivastigmine tartrate],110
3,C[C@@H]1O[C@@H](O[C@H]2C[C@@H](O)[C@]3(CO)[C@H]4[C@H](O)C[C@]5(C)[C@@H](C6=CC(=O)OC6)CC[C@]5(O)[C@@H]4CC[C@]3(O)C2)[C@H](O)[C@H](O)[C@H]1O [Ouabain],95.3
4,OC(c1ccccc1)(c1ccccc1)C1CCNCC1 [Azacyclonol],106
5,CCC1(c2cccc(O)c2)CCCCN(C)C1 (centres undefined) [Meptazinol HCl],103
6,CNC(=O)Oc1ccc2c(c1)[C@]1(C)CCN(C)[C@@H]1N2C [Physostigmine Salicylate],69.5
7,CN1[C@@H]2CC[C@H]1C[C@@H](OC(=O)[C@H](CO)c1ccccc1)C2 [Hyoscyamine],109
8,C[C@]12CC[C@H](O)CC1=CC[C@@H]1[C@@H]2CC[C@]2(C)C(=O)CC[C@@H]12 [Dehydroepiandrosterone],96.2
9,CC(=O)O[C@H]1C[C@@H]2CC[C@@H]3[C@H](CC[C@@]4(C)[C@H]3C[C@H]([N+]3(C)CCCCC3)[C@@H]4OC(C)=O)[C@@]2(C)C[C@@H]1[N+]1(C)CCCCC1 [Pancuronium],102
10,CN(C)C(=O)Oc1ccc[n+](C)c1 [Pyridostigmine Bromide],103
11,CN1c2ccccc2C(NCCCCCCC(=O)O)c2ccc(Cl)cc2S1(=O)=O (centres undefined) [Tianeptine sodium],108
12,CCCN1C[C@H](CSC)C[C@@H]2c3cccc4[nH]cc(c34)C[C@H]21 [Pergolide mesylate],106
13,O=C(O)c1nn(Cc2ccc(Cl)cc2Cl)c2ccccc12 [Lonidamine],109
14,C#C[C@]1(O)C=C[C@H]2[C@@H]3CCC4=CC(=O)CC[C@@H]4[C@H]3CC[C@@]21CC [Gestodene],109
15,Cc1cccc([C@H](C)c2c[nH]cn2)c1C [Dexmedetomidine HCl],102
16,C[N+](C)(C)CCCCCCCCCC[N+](C)(C)C [Decamethonium bromide],107
17,O=P1(N(CCCl)CCCl)NCCCO1 (centres undefined) [Cyclophosphamide monohydrate],97.1
18,CN1C(=O)COc2c(C(=O)NC3CN4CCC3CC4)cc(Cl)cc21 (centres undefined) [Azasetron HCl],105
19,Cc1cccc(C)c1NC1=NCCCS1 [Xylazine HCl],103
20,CC[C@@H](C(N)=O)N1CCCC1=O [Levetiracetam],118
21,O=C(O[C@H]1C[N+]2(CCCOc3ccccc3)CCC1CC2)C(O)(c1cccs1)c1cccs1 [Aclidinium Bromide],108
22,CC[N+]1(C)CCCC(OC(=O)C(O)(c2ccccc2)c2ccccc2)C1 (centres undefined) [Pipenzolate Bromide],102
23,C[C@]12C/C(=C/O)C(=O)C[C@@H]1CC[C@@H]1[C@@H]2CC[C@@]2(C)[C@H]1CC[C@]2(C)O [Oxymetholone],104
24,O=c1[nH]c2ccccc2n1CCCN1CCC(n2c(=O)[nH]c3cc(Cl)ccc32)CC1 [Domperidone],102
25,CC[C@@]1(O)C(=O)OCc2c1cc1n(c2=O)Cc2cc3ccccc3nc2-1 [Camptothecin],93.9
26,Cc1cccc([C@H](C)c2c[nH]cn2)c1C [Dexmedetomidine],106
27,COc1ccc(C(=O)N2CCCC2=O)cc1 [Aniracetam],110

# Same assay, conditions: oxygen condition: hypoxia 48 h (1% O2) + reoxygenation 24 h; 5000 nM
row,SMILES,relative cell viability
1,N.N.[Cl][Pt][Cl] [Cisplatin],111
2,CCN(C)C(=O)Oc1cccc([C@H](C)N(C)C)c1 [Rivastigmine tartrate],109
3,C[C@@H]1O[C@@H](O[C@H]2C[C@@H](O)[C@]3(CO)[C@H]4[C@H](O)C[C@]5(C)[C@@H](C6=CC(=O)OC6)CC[C@]5(O)[C@@H]4CC[C@]3(O)C2)[C@H](O)[C@H](O)[C@H]1O [Ouabain],115
4,OC(c1ccccc1)(c1ccccc1)C1CCNCC1 [Azacyclonol],108
5,CCC1(c2cccc(O)c2)CCCCN(C)C1 (centres undefined) [Meptazinol HCl],109
6,CNC(=O)Oc1ccc2c(c1)[C@]1(C)CCN(C)[C@@H]1N2C [Physostigmine Salicylate],41.9
7,CN1[C@@H]2CC[C@H]1C[C@@H](OC(=O)[C@H](CO)c1ccccc1)C2 [Hyoscyamine],106
8,C[C@]12CC[C@H](O)CC1=CC[C@@H]1[C@@H]2CC[C@]2(C)C(=O)CC[C@@H]12 [Dehydroepiandrosterone],111
9,CC(=O)O[C@H]1C[C@@H]2CC[C@@H]3[C@H](CC[C@@]4(C)[C@H]3C[C@H]([N+]3(C)CCCCC3)[C@@H]4OC(C)=O)[C@@]2(C)C[C@@H]1[N+]1(C)CCCCC1 [Pancuronium],109
10,CN(C)C(=O)Oc1ccc[n+](C)c1 [Pyridostigmine Bromide],103
11,CN1c2ccccc2C(NCCCCCCC(=O)O)c2ccc(Cl)cc2S1(=O)=O (centres undefined) [Tianeptine sodium],106
12,CCCN1C[C@H](CSC)C[C@@H]2c3cccc4[nH]cc(c34)C[C@H]21 [Pergolide mesylate],109
13,O=C(O)c1nn(Cc2ccc(Cl)cc2Cl)c2ccccc12 [Lonidamine],111
14,C#C[C@]1(O)C=C[C@H]2[C@@H]3CCC4=CC(=O)CC[C@@H]4[C@H]3CC[C@@]21CC [Gestodene],107
15,Cc1cccc([C@H](C)c2c[nH]cn2)c1C [Dexmedetomidine HCl],89.4
16,C[N+](C)(C)CCCCCCCCCC[N+](C)(C)C [Decamethonium bromide],112
17,O=P1(N(CCCl)CCCl)NCCCO1 (centres undefined) [Cyclophosphamide monohydrate],108
18,CN1C(=O)COc2c(C(=O)NC3CN4CCC3CC4)cc(Cl)cc21 (centres undefined) [Azasetron HCl],106
19,Cc1cccc(C)c1NC1=NCCCS1 [Xylazine HCl],107
20,CC[C@@H](C(N)=O)N1CCCC1=O [Levetiracetam],113
21,O=C(O[C@H]1C[N+]2(CCCOc3ccccc3)CCC1CC2)C(O)(c1cccs1)c1cccs1 [Aclidinium Bromide],110
22,CC[N+]1(C)CCCC(OC(=O)C(O)(c2ccccc2)c2ccccc2)C1 (centres undefined) [Pipenzolate Bromide],105
23,C[C@]12C/C(=C/O)C(=O)C[C@@H]1CC[C@@H]1[C@@H]2CC[C@@]2(C)[C@H]1CC[C@]2(C)O [Oxymetholone],114
24,O=c1[nH]c2ccccc2n1CCCN1CCC(n2c(=O)[nH]c3cc(Cl)ccc32)CC1 [Domperidone],109
25,CC[C@@]1(O)C(=O)OCc2c1cc1n(c2=O)Cc2cc3ccccc3nc2-1 [Camptothecin],37.7
26,Cc1cccc([C@H](C)c2c[nH]cn2)c1C [Dexmedetomidine],107
27,COc1ccc(C(=O)N2CCCC2=O)cc1 [Aniracetam],113
